# Screening results as filed in PubChem BioAssay.
# AF4-AF9 inh: inhibitors of AF4 peptide binding to AF9, primary screen, biochemical, AlphaScreen, biotin-AF4 peptide, FLAG-AF9, single point. inhibition, % at 10 µM. 0.47% of 350,000 active. Protein AF-9 (Homo sapiens), P42568;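 active means every replicate reaching a set inhibition limit, whatever the replicate mean, cut at about 25% in these data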;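 further: 0% = plate neutral control median and 100% = total signal loss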
# Target sequence (P42568 whole entry, looked up): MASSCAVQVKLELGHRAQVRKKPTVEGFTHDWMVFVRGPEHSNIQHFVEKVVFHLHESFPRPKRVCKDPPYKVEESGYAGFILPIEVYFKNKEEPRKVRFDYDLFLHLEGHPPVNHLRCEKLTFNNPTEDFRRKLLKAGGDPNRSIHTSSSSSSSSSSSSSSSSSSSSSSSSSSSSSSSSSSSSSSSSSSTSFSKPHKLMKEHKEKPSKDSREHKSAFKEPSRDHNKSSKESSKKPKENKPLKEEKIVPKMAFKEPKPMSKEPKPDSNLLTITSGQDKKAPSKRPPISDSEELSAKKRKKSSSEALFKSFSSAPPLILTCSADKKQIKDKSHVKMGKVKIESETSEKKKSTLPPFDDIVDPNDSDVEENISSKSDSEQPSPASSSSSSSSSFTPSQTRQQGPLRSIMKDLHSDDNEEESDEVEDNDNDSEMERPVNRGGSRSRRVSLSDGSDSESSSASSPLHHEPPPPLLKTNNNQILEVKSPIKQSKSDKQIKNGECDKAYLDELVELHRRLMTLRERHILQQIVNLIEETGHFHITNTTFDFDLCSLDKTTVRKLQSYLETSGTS
# esBAF inh: Bmi1 luciferase reporter increase in mESCs, primary screen, esBAF inhibitor project, mouse ES cells, Bmi1 luciferase knock-in, single point; 24 h; 100% = twice the neutral-well signal; reporter increase, % at 12.5 µM; 2% of 350,000 active; in the data active means activation above about 40%;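 further: 0% = median of the plate's neutral control wells and 100% = double that signal; a rise in the Bmi1 reporter signal indicates esBAF inhibition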
# MITF act: activators of MITF-driven TRPM1 promoter reporter, primary screen, cell-based, SK-MEL-5, luciferase, single point. SK-MEL-5 TRPM1-promoter luciferase, 24 h; % of positive control, neutral wells = 0. activation, % at 12.5 µM. 0.75% of 300,000 active;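 active means mean activation of at least 80% with every replicate also reaching 80%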;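 further: 0% = neutral control wells and 100% = parthenolide positive control wells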
# Wnt bcat act: Wnt/beta-catenin pathway activators, primary screen, cell-based, plate reader, single point | Wnt/beta-catenin reporter cell assay, activator | activation, % at 9.35 µM | 1.2% of 300,000 active; in the data active means activation above about 30%, passing the limit was not always enough;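 further: 0% = neutral control wells and 100% = positive control wells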
# rRNA inh HTS: reduced GFP signal of wild-type E. coli, primary screen, bacterial rRNA inhibitor project, GFP/RFP fluorescence, OD600, single point; 1.6% of 350,000 active; GFP signal change (wild-type ribosome), % (concentration not given with the values); E. coli WT GFP vs humanized-ribosome RFP mutants, 24 h; stronger effect = lower value; DMSO median 0, no signal -100;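 active means significant combined selectivity score with lowered wild-type GFP, culture density cut under 30%, mutant RFP and density less affected; inactive means any of these conditions unmet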
# An asterisk follows results filed as active; ? = inconclusive; · = not tested or not shown. Shown are actives, neighbours in structure and some others; about 3.7% of the full set was active somewhere.
SMILES,AF4-AF9 inh,esBAF inh,MITF act,Wnt bcat act,rRNA inh HTS
c1ccc(-n2c(SCC3CCCCO3)nnc2-c2cccs2)cc1 (configuration not stated),·,3,-5,·,·
COc1ccc(N(CC(O)CN2CCCCC2)S(=O)(=O)c2ccc(C)cc2)cc1 (configuration not stated),·,7,4,·,·
CC(=O)Nc1ccc(C(=O)COC(=O)C2CC2)c(F)c1,-3,40,126*,38*,1
Cc1ccccc1OCC(=O)Nc1ccc2c(c1)OCCO2,-2,·,125*,38*,-13
COc1cccc(/C=C2\CCC(C3CCCC3)C2=O)c1OC (configuration not stated),7,67*,75,30,-20
O=C1/C(=C\c2ccc(Br)o2)Cc2ccccc21,·,6,12,41*,·
Cc1nc2c(C#N)cnn2c2c1CCN2CC1CCCO1 (configuration not stated),-1,-4,2,-3,11
COc1cc2nc(N(CCCN(C)C)C(=O)c3ccc(S(=O)(=O)N4CCc5ccccc5C4)cc3)sc2cc1OC,2,2,-9,0,-17
CCCc1cc(=O)n2[nH]c(-c3cccc(Br)c3)cc2n1,-1,52*,·,7,8
Cc1ccc(COc2ccc(/C=N/O)cc2)cc1,3,·,42,31*,-16*
O=C(CN(c1cccc(Br)c1)S(=O)(=O)c1ccccc1)N/N=C/c1cc([N+](=O)[O-])ccc1O,9,·,·,-6,-2
Cc1cc(/C=C2\SC(=S)NC2=O)c(C)n1-c1ccc(O)cc1,7,·,69,0,-24*
Cc1nc(-c2ccc([N+](=O)[O-])cc2)nc2[nH]ccc(=O)c12,-7,?,105*,37*,15
Cc1nc2ccc(NC(=O)Cc3cccc(F)c3)cc2s1,2,·,-4,0,7
c1ccc2c(c1)oc1c(NCCCn3ccnc3)ncnc12,·,·,-16,·,·
CCCCC#Cc1cncc(C(=O)NN)c1,2,-5,-3,-1,-15
COc1ccc(NC(=O)CSc2nc(C)cs2)c([N+](=O)[O-])c1,6,31,21,46*,-11
CCCCSc1ncc(C(=O)OCC)c(N)n1,·,32,112*,·,·
CCc1cccc(NC(=O)c2sc3nc4n(c(=O)c3c2C)CCC4)c1,2,63*,95*,14,-11
Clc1ccc(Nc2nc(-c3cccnc3)cs2)cc1,·,54*,23,·,-4
CC1Cc2cc(/C=C3/SC(=S)NC3=O)ccc2O1 (configuration not stated),1,·,·,22,-20*
CCCCN1CCc2c([nH]c3ccc(C)cc23)C1=O,·,?,67,37*,·
CCc1ccc(O)c(-c2cc(C(=O)Nc3cccnc3)[nH]n2)c1,-3,56*,109*,?,-37*
CC(C)NC(=O)N(C)C[C@H]1Oc2ccc(N(C)C)cc2CC(=O)N([C@H](C)CO)C[C@@H]1C,-1,-7,·,·,3
COC(=O)Nc1cc(C(=O)c2ccc(Cl)cc2Cl)c[nH]1,8,0,-8,0,-47*
SMILES,AF4-AF9 inh,esBAF inh,MITF act,Wnt bcat act,rRNA inh HTS
Oc1c(Cl)cc(Cl)cc1CNc1ccc(Br)cn1,·,·,43,4,·
COc1cc(O)c2c(=O)cc(-c3ccccc3)oc2c1,4,50*,95*,23,2
Cn1c(-c2cc3ccc(OC(=O)C(C)(C)C)cc3oc2=O)nc2ccccc21,·,22,54,34*,·
CCC(=O)N1[C@@H]2c3cccc(=O)n3C[C@H]1[C@H](CO)[C@H]2C(=O)NC1CCCC1,-3,·,·,·,-1
Cc1ccc(C)c(OCC(=O)NNC(=O)c2ccc(NC(=O)C3CC3)cc2)c1,0,·,10,1,-37*
O=C(Nc1cccnc1)c1ccc(-c2ccccc2)cc1,-3,93*,65,-4,9
O=C(Nc1nccs1)c1ccc(Cl)c(S(=O)(=O)N2CCCCC2)c1,·,42*,3,·,·
C=CCNc1nc(-c2ccc([N+](=O)[O-])cc2)cs1,12,·,80,18,-8
CCc1ccc(CN(C)CC(=O)Nc2ccccc2[N+](=O)[O-])cc1,·,·,12,·,·
COC(=O)c1cc(=O)n(-c2ccc(F)cc2)c(=Nc2ccc(F)cc2)s1,27*,30,-23,3,-1
COC(=O)c1nn(-c2cccc(Cl)c2)cc(OC)c1=O,0,-6,-6,-2,4
COc1ccccc1C#CC1=CC(=O)CC(C)(C)C1,8,17,·,0,-23*
C[C@H](CO)N1C[C@H](C)[C@@H](CN(C)C(=O)Nc2ccc3c(c2)OCO3)Oc2c(NS(=O)(=O)c3ccccc3)cccc2C1=O,0,3,1,4,-1
COc1cccc(C(=O)/C=C/Nc2ccc(S(=O)(=O)Nc3ncccn3)cc2)c1,-86,·,3,·,10
Cc1cnc(NC(=O)c2ccc3ncsc3c2)s1,14,·,47,48*,7
CSc1ncc(-c2ccccc2)cn1,-2,·,41,6,9
CCn1c(CNc2cccc(Cl)c2)nnc1SCc1ccccc1,·,6,5,·,·
O=C(CCCC(=O)c1ccc(F)cc1)c1ccc(F)cc1,-6,55*,131*,37*,-20
CC1=C(C(=O)OCC(Br)(Br)Br)C(c2cccc([N+](=O)[O-])c2)NC(=O)N1CCCC(=O)O (configuration not stated),-1,2,-5,3,-20*
CCOc1cc(C(=O)NCC(=O)N/N=C/c2sccc2C)cc(OCC)c1OCC,-3,-7,-14,0,9
Cc1ccc(-c2c(C)n([O-])c3c([n+]2=O)CCCC3)cc1,-2,·,7,4,16
O=C(Nc1cc2c(cc1Br)OCCCO2)c1ccccc1,·,·,46,52*,·
C=CC(=O)Nc1sc2c(c1C(N)=O)CCCC2,2,-12,·,-5,-4
O=c1[nH]cnc2c1C(c1ccc(Cl)cc1)c1c(nc[nH]c1=O)O2,·,-4,-6,·,·
Cc1cc(=O)[nH]c(N/N=C/C=C/c2ccccc2)n1,0,·,3,2,11
COc1cc(N2Cc3ccccc3C2)ccc1C=O,-11,51*,·,7,18
O=C(Nc1ccon1)c1ccc(Cl)s1,·,25,0,·,·
Cc1cc(NC(=O)Nc2ccc(C)c(C)c2)no1,-4,·,61,32*,2
